Experimental data: the supplement of paper PMC9794691

Test system: PC9
Assay: area under confluence curve of osimertinib + compound combination regimen (DTP regrowth); compare to osimertinib-only DTP control AUC of the same experiment (AUC (confluence x time, arbitrary))
Description: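 compare to osimertinib-only DTP control AUC of the same experiment; Long-term drug-tolerant persister (DTP) screen in EGFR-mutant NSCLC cell lines in 48-well plates. The test compound was given at one fixed dose with osimertinib, either upfront (from day 0 to the DTP stage at 10-21 days, then drug-free medium) or sequentially (osimertinib alone to the DTP stage, then the test compound). IncuCyte confluence was tracked until osimertinib-only controls regrew, and AUC was computed in Prism. AUC scale depends on experiment duration, so each row carries the same-experiment osimertinib-only DTP and DMSO control AUCs; combination activity = control minus combo AUC. Osimertinib dose not stated.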

[1] = test compound dose 100 nM, dosing schedule: sequential, osimertinib-only DTP control AUC in same experiment: 12891, DMSO control AUC in same experiment: 44384
[2] = test compound dose 100 nM, dosing schedule: upfront, osimertinib-only DTP control AUC in same experiment: 16570, DMSO control AUC in same experiment: 44384

CC(=O)Nc1cccc(-n2c(=O)n(C3CC3)c(=O)c3c(Nc4ccc(I)cc4F)n(C)c(=O)c(C)c32)c1 [Trametinib] + C=CC(=O)Nc1cc(Nc2nccc(-c3cn(C)c4ccccc34)n2)c(OC)cc1N(C)CCN(C)C [osimertinib]
area under confluence curve (test compound dose 10 nM, dosing schedule: sequential, osimertinib-only DTP control AUC in same experiment: 14554, DMSO control AUC in same experiment: 49189): 10400 | area under confluence curve (test compound dose 10 nM, dosing schedule: sequential, osimertinib-only DTP control AUC in same experiment: 14708, DMSO control AUC in same experiment: 21341): 3390 | area under confluence curve (test compound dose 10 nM, dosing schedule: upfront, osimertinib-only DTP control AUC in same experiment: 21313, DMSO control AUC in same experiment: 21341): 6970 | area under confluence curve (test compound dose 10 nM, dosing schedule: upfront, osimertinib-only DTP control AUC in same experiment: 24473, DMSO control AUC in same experiment: 49189): 9410

CCN1CCN(Cc2ccc(Nc3ncc(F)c(-c4cc(F)c5nc(C)n(C(C)C)c5c4)n3)nc2)CC1 [Abemaciclib] + C=CC(=O)Nc1cc(Nc2nccc(-c3cn(C)c4ccccc34)n2)c(OC)cc1N(C)CCN(C)C [osimertinib]
area under confluence curve (test compound dose 100 nM, dosing schedule: sequential, osimertinib-only DTP control AUC in same experiment: 10725, DMSO control AUC in same experiment: 30578): 2310 | area under confluence curve (test compound dose 100 nM, dosing schedule: sequential, osimertinib-only DTP control AUC in same experiment: 15163, DMSO control AUC in same experiment: 28684): 7750 | area under confluence curve (test compound dose 100 nM, dosing schedule: sequential, osimertinib-only DTP control AUC in same experiment: 23366, DMSO control AUC in same experiment: 88996): 7100 | area under confluence curve (test compound dose 100 nM, dosing schedule: upfront, osimertinib-only DTP control AUC in same experiment: 10245, DMSO control AUC in same experiment: 30578): 6070 | area under confluence curve (test compound dose 100 nM, dosing schedule: upfront, osimertinib-only DTP control AUC in same experiment: 21337, DMSO control AUC in same experiment: 28684): 15800 | area under confluence curve (test compound dose 100 nM, dosing schedule: upfront, osimertinib-only DTP control AUC in same experiment: 29852, DMSO control AUC in same experiment: 88996): 6410

C/C=C/Cn1cc(-c2cc(OC)c(C(=O)N3CCOCC3)cc2OC)c2cc(C)[nH]c2c1=O + C=CC(=O)Nc1cc(Nc2nccc(-c3cn(C)c4ccccc34)n2)c(OC)cc1N(C)CCN(C)C [osimertinib]
area under confluence curve [1]: 7150 | area under confluence curve [2]: 7750

O=C(NC[C@H](O)CN1CCc2ccccc2C1)c1ccnc(NC2CCC2)c1 + C=CC(=O)Nc1cc(Nc2nccc(-c3cn(C)c4ccccc34)n2)c(OC)cc1N(C)CCN(C)C [osimertinib]
area under confluence curve [1]: 979 | area under confluence curve [2]: 3800

Cc1nc(Nc2n[nH]c3c2CN(C(=O)N[C@H](CN(C)C)c2ccccc2)C3(C)C)c2sccc2n1 + C=CC(=O)Nc1cc(Nc2nccc(-c3cn(C)c4ccccc34)n2)c(OC)cc1N(C)CCN(C)C [osimertinib]
area under confluence curve (test compound dose 100 nM, dosing schedule: sequential, osimertinib-only DTP control AUC in same experiment: 14258, DMSO control AUC in same experiment: 20347): 3500 | area under confluence curve (test compound dose 100 nM, dosing schedule: upfront, osimertinib-only DTP control AUC in same experiment: 21499, DMSO control AUC in same experiment: 20347): 12300

NC1(C(=O)N[C@@H](CCO)c2ccc(Cl)cc2)CCN(c2nc[nH]c3nccc2-3)CC1 [Capivasertib] + C=CC(=O)Nc1cc(Nc2nccc(-c3cn(C)c4ccccc34)n2)c(OC)cc1N(C)CCN(C)C [osimertinib]
area under confluence curve (test compound dose 300 nM, dosing schedule: sequential, osimertinib-only DTP control AUC in same experiment: 3562, DMSO control AUC in same experiment: 31840): 1390 | area under confluence curve (test compound dose 300 nM, dosing schedule: sequential, osimertinib-only DTP control AUC in same experiment: 10725, DMSO control AUC in same experiment: 30578): 2030 | area under confluence curve (test compound dose 300 nM, dosing schedule: sequential, osimertinib-only DTP control AUC in same experiment: 12535, DMSO control AUC in same experiment: 43316): 2150 | area under confluence curve (test compound dose 300 nM, dosing schedule: upfront, osimertinib-only DTP control AUC in same experiment: 10245, DMSO control AUC in same experiment: 30578): 9240 | area under confluence curve (test compound dose 300 nM, dosing schedule: upfront, osimertinib-only DTP control AUC in same experiment: 15354, DMSO control AUC in same experiment: 43316): 14600 | area under confluence curve (test compound dose 300 nM, dosing schedule: upfront, osimertinib-only DTP control AUC in same experiment: 19015, DMSO control AUC in same experiment: 31840): 13200

CN1CCN(CCOc2cc(OC3CCOCC3)c3c(Nc4c(Cl)ccc5c4OCO5)ncnc3c2)CC1 [Saracatinib] + C=CC(=O)Nc1cc(Nc2nccc(-c3cn(C)c4ccccc34)n2)c(OC)cc1N(C)CCN(C)C [osimertinib]
area under confluence curve (test compound dose 300 nM, dosing schedule: sequential, osimertinib-only DTP control AUC in same experiment: 9267, DMSO control AUC in same experiment: 19507): 4570 | area under confluence curve (test compound dose 300 nM, dosing schedule: sequential, osimertinib-only DTP control AUC in same experiment: 12589, DMSO control AUC in same experiment: 28243): 8930 | area under confluence curve (test compound dose 300 nM, dosing schedule: upfront, osimertinib-only DTP control AUC in same experiment: 10534, DMSO control AUC in same experiment: 19507): 1600 | area under confluence curve (test compound dose 300 nM, dosing schedule: upfront, osimertinib-only DTP control AUC in same experiment: 16088, DMSO control AUC in same experiment: 28243): 16200

Nc1nc(Nc2ccc3c(c2)CCC(N2CCCC2)CC3)nn1-c1cc2c(nn1)-c1ccccc1CCC2 (centres undefined) + C=CC(=O)Nc1cc(Nc2nccc(-c3cn(C)c4ccccc34)n2)c(OC)cc1N(C)CCN(C)C [osimertinib]
area under confluence curve (test compound dose 300 nM, dosing schedule: sequential, osimertinib-only DTP control AUC in same experiment: 11273, DMSO control AUC in same experiment: 20197): 6530 | area under confluence curve (test compound dose 300 nM, dosing schedule: sequential, osimertinib-only DTP control AUC in same experiment: 29087, DMSO control AUC in same experiment: 30008): 12100 | area under confluence curve (test compound dose 300 nM, dosing schedule: upfront, osimertinib-only DTP control AUC in same experiment: 13449, DMSO control AUC in same experiment: 20197): 7530 | area under confluence curve (test compound dose 300 nM, dosing schedule: upfront, osimertinib-only DTP control AUC in same experiment: 34430, DMSO control AUC in same experiment: 30008): 11700

Cc1cc(Nc2ncnc3ccc(NC4=NC(C)(C)CO4)cc23)ccc1Oc1ccn2ncnc2c1 [Tucatinib] + C=CC(=O)Nc1cc(Nc2nccc(-c3cn(C)c4ccccc34)n2)c(OC)cc1N(C)CCN(C)C [osimertinib]
area under confluence curve (test compound dose 1000 nM, dosing schedule: sequential, osimertinib-only DTP control AUC in same experiment: 13992, DMSO control AUC in same experiment: 30002): 11100 | area under confluence curve (test compound dose 1000 nM, dosing schedule: sequential, osimertinib-only DTP control AUC in same experiment: 16279, DMSO control AUC in same experiment: 29345): 17500 | area under confluence curve (test compound dose 1000 nM, dosing schedule: upfront, osimertinib-only DTP control AUC in same experiment: 19769, DMSO control AUC in same experiment: 29345): 18600 | area under confluence curve (test compound dose 1000 nM, dosing schedule: upfront, osimertinib-only DTP control AUC in same experiment: 22377, DMSO control AUC in same experiment: 30002): 17200
